Screening data deposited in PubChem BioAssay by several laboratories.
An excerpt weighted towards active compounds, which were near 0.78% of everything screened.
PriA SSB inh: inhibitors of Klebsiella pneumoniae PriA binding to SSB C-terminal tail, primary screen, biochemical, AlphaScreen; AlphaScreen SSBct-PriA binding, biotinylated peptide; inhibition, % at 33 µM; 0.6% of 430,000 active; in the data active means inhibition mostly above about 37%, no sharp cut-off; inactive means mostly below about 20%;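 further: plate controls were negative control peptide for no effect and reference peptide for full effect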
BJeLR lethal: MLPCN primary cell-based screen for lethality selective to Ras in HRASV12 cells; BJeLR (HRASV12) viability, CellTiter-Glo ATP luminescence, 48 h; inhibition, % (concentration not given with the values); 0.17% of 300,000 active; in the data active means inhibition above about 50%
3CLpro inhibitor: SARS-CoV 3CLpro protease inhibitors, primary screen, biochemical, quenched FRET. Replicase polyprotein 1ab (Severe acute respiratory syndrome coronavirus), P0C6X7. recombinant SARS-CoV 3CLpro, quenched FRET peptide cleavage. inhibition, % at 6 µM. 0.14% of 290,000 active. AID 1706, 2009; in the data active means inhibition above about 12%
* = called active by the depositor; . = not tested or not shown; + = active, no number.

SMILES	PriA SSB inh	BJeLR lethal	3CLpro inhibitor
O=c1cc(-c2ccccn2)[nH]c(-c2ccccn2)c1	96*	.	.
COc1ccc(NC(=S)N/N=C2\CC(C)(C)Oc3ccc(O)cc32)cc1	.	-10	5
N#Cc1ccc(COCC2CCN(S(=O)(=O)c3ccc4ccccc4c3)CC2)cc1	-2	.	.
O=C(CC1CCCCN1S(=O)(=O)c1cccs1)Nc1ccccc1 (stereo unspecified)	21	.	.
Clc1nc(-c2ccccn2)n[nH]1	163*	.	.
CC(=O)c1c(C)[nH]c(C(=O)NC2CCSc3ccccc32)c1C (stereo unspecified)	45*	-2	0
O=[N+]([O-])c1cc(CN2CCCC2)c2cccnc2c1O	90*	.	-1
O=Cc1ccc(Sc2cccc3cccnc23)o1	104*	.	.
CC(=O)Nc1nonc1NC(C)=O	-12	-4	4
CC(Oc1ccccc1)C(=O)Nc1nc(-c2ccccn2)cs1 (stereo unspecified)	5	.	.
Cn1nccc1C(=O)Nc1nc2c(s1)CSc1ccccc1-2	1	.	.
CS(=O)(=O)N1N=C(c2cccs2)CC1c1ccc2nccnc2c1 (stereo unspecified)	62*	.	.
O=C(Cc1csc2nc(-c3ccccc3)cn12)N1CCN(c2ccccc2)CC1	-1	.	.
C=CCCC1(C)NNc2nc(=O)c(C)nn21 (stereo unspecified)	98*	.	.
CCOC(=O)c1c(NC(=O)c2ccc([N+](=O)[O-])s2)sc(C)c1C	5	.	.
O=C(Nc1ccc(F)cc1)Nc1ccc(Nc2ccc(-n3cccn3)nn2)cc1	-6	.	.
Cc1ccc(C(=O)c2cc([N+](=O)[O-])ccc2N2CCOCC2)cc1	9	5	2
COc1ccc(C)cc1Nc1c2c(nc3ccccc13)CCC2	0	56*	-1
O=C(Cn1nnc2ccccc21)c1ccc([N+](=O)[O-])cc1	0	-2	5
CC[C@H](C)NC(=O)C(=O)NCc1ccccc1	-3	.	.
O=C(c1ccccc1Cl)N1CCC(Oc2cccc3cccnc23)CC1	-10	.	.
CCOc1ccc(S(=O)(=O)NNc2ccc([N+](=O)[O-])cc2[N+](=O)[O-])cc1	31	.	.
COc1ccc(CCNC(=O)CSc2cccc3cccnc23)cc1OC	19	4	-1
O=C(CCCSc1ccc(NC(=O)C2CC2)nn1)Nc1ccc(C(F)(F)F)cc1	-2	.	.
Cn1cccc1-c1noc(CNC(=O)c2ccc(Br)o2)n1	13	.	.
SMILES	PriA SSB inh	BJeLR lethal	3CLpro inhibitor
Cc1nc2sc(C)c(C)n2c(=O)c1NC(=O)C1CC1	-16	.	.
C(=NNc1nc2ccccc2[nH]1)c1c[nH]c2ccccc12	50*	.	.
Cc1ccc(-n2c(-c3ccccc3)nc(=S)[nH]c2=S)cc1	-5	.	.
Cc1ccc(NC(=O)CSc2nc3ccccc3c(=O)n2Cc2cccs2)cc1	-1	5	-1
Fc1ccc(C=NN2CCCCC2)c(F)c1	43*	.	.
Cc1cc(C)c(S(=O)(=O)NCC2COC3(CCCC3)O2)c(C)c1 (stereo unspecified)	-2	.	.
O=C(NC(c1ccccc1)c1ccccc1)N1CCN(C(=O)c2cnn3ccccc23)CC1	5	.	.
CN(C)CCN(C(=O)c1ccc(C(=O)c2ccccc2)cc1)c1nc2cc3c(cc2s1)OCCO3	49*	5	-5
CCOc1cccc2sc(N(CCCn3ccnc3)C(=O)c3ccc(Cl)s3)nc12	50*	.	.
COc1ccc(OC)c(Nc2nc(CC(=O)Nc3ccc(C)cc3)cs2)c1	31*	.	.
O=C(/C=C/c1cccs1)Nc1nc(-c2ccc(Cl)s2)cs1	-35	.	.
COc1ccc(CCNS(=O)(=O)c2ccc(F)c(C(=O)Nc3ccc(Cl)cc3C(F)(F)F)c2)cc1OC	-6	.	.
COc1ccc(OC)c(Nc2nc(CC(=O)Nc3ccc4c(c3)OCCO4)cs2)c1	33*	.	.
O=C(NC(=S)N1CCN(c2ccc(C(F)(F)F)cc2[N+](=O)[O-])CC1)c1cccs1	51*	-5	4
O=C(Oc1ccc(N2C(=O)CCC2=O)cc1)c1ccco1	-4	11	9
COc1ccc(N2CCN(c3ncnc4scc(-c5ccccc5)c34)CC2)cc1	46*	-3	5
CCc1cccc(C)c1N(C(=O)Cn1c(COC)nc2ccccc21)C(C)COC (stereo unspecified)	46*	-2	5
COc1ccc(CNC(=O)NCC2CCN(c3ncccn3)CC2)cc1	-7	.	.
CCS(=O)(=O)c1nc2ccccc2n1CC(=O)N1CCCCC1	2	-3	1
O=C(Nc1ccc2c(c1)N(C(=O)C1CCCO1)CC2)c1ccc(F)c(F)c1 (stereo unspecified)	-8	.	.
O=C1c2ccccc2C(O)N1c1ccc(Cl)cc1 (stereo unspecified)	0	9	-1
CC(=NNc1nc2ccccc2[nH]1)c1cccs1	27	.	.
COCCN1CCCc2ccc(NS(=O)(=O)c3cccc(C)c3)cc21	4	.	.
CCc1nnc(NC(=O)c2ccccc2Cl)s1	-4	.	.
CCOC(=O)C1CCCN(C(=O)CS(=O)(=O)c2ccc3c(c2)S(=O)(=O)N=CN3)C1 (stereo unspecified)	-8	.	.
SMILES	PriA SSB inh	BJeLR lethal	3CLpro inhibitor
O=[N+]([O-])c1cc(Cl)cc(C=NNC(=S)Nc2ccc(S(=O)(=O)N3CCOCC3)cc2)c1O	67*	.	.
Cc1cc(C(=O)N2Cc3cncnc3C2)c(C)o1	11	.	.
Cc1nc(Nc2ccccn2)cc(N2CCN(C(=O)Nc3ccc(F)c(Cl)c3)CC2)n1	-17	.	.
CSc1cc(-c2ccccc2)n(Cc2ccccc2Cl)c(=O)c1C#N	12	51*	2
CCc1nnc(C2CCN(S(=O)(=O)CC)CC2)s1	5	.	.
Cc1cc(NC(=O)CS(=O)(=O)c2cn(CC(=O)N3CCCC3)c3ccccc23)no1	-14	.	.
O=C(c1ccc(-n2cccc2)cc1)N1CCN(Cc2ccccc2)CC1	5	.	3
O=C(Nc1ccncc1NC(=O)c1ccc2ncsc2c1)c1ccc2ncsc2c1	-18	.	.
C(=NNc1ccccn1)c1c[nH]c2ccccc12	15	.	.
c1ccc(-c2nc(-c3ccncc3)n[nH]2)nc1	28	10	4
COc1ccc(OC)c2sc(N(Cc3ccco3)C(=O)c3cc(C)no3)nc12	-2	.	.
O=C(CSc1nnc(-c2ccccn2)n1Cc1ccco1)Nc1ccccc1F	38	.	.
CN(C)CCCN(C(=O)c1ccc(S(=O)(=O)N2CCCc3ccccc32)cc1)c1nc2c(F)cc(F)cc2s1	-15	.	.
Cc1nc(C(C)(C)C)cc(=O)n1CC(=O)NCc1ccccc1Cl	-8	.	.
CC(=O)Nc1cc(OC(C)=O)c2nonc2c1OC(C)=O	0	.	37*
COc1ccccc1NC(=S)N/N=C1\CC(C)(C)Oc2ccc(O)cc21	.	1	9
Cc1ccc(C)c2sc(N(CCCn3ccnc3)C(=O)Cc3ccc(F)cc3)nc12	33*	.	.
Cc1ccc(S(=O)(=O)N(C)c2ccc(C(=O)NCc3cccnc3)cc2)cc1	39*	6	5
Cc1cccc(NN=C(C(N)=O)C2=NC(C)(C)Cc3ccccc32)c1	57*	.	.
Fc1ccc(/C=N/N2CCCCC2)c(F)c1	.	1	0
Cn1cc(S(=O)(=O)Nc2nc3ccccc3nc2Nc2cccc(OC(F)F)c2)cn1	-23	.	.
